Laboratory results reported in PubChem BioAssay (NCI).
About 83,000 compounds went through this panel and 20% of them were active in at least one assay; those are over-represented in the sample as a whole.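 Results are percent growth after 48 hours of single-concentration exposure. 100 means growth as in untreated cells, lower positive values show inhibition; negative values down to -100 show cell death.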 Unmarked numbers belong to inactive results. Active and inactive are the calls of the source. How the source made its calls: active means growth percent below 10; inactive means the rest.

system: HT29 colon; experiment: NCI-60 one-dose screen, 48 h (100 = growth as untreated, 0 = no growth, -100 = all killed); settings: 10 µM unless noted

Going from `CCOC(=O)c1c(-c2ccccc2)n2c(=O)cc(C)c3c(O)c(O)cc1c32` to `Cc1nc2sc(C(=O)Nc3ccc(Cl)cc3)c(N)c2cc1C(O)c1ccccc1` (stereo not given), the growth falls from 70.9% to 25%.

Compared with `CCOC(=O)c1n[nH]n2c1nc(=O)c1cnn(C)c12`, `CCOC(=O)C/C(=N\Nc1cc(=O)[nH]c2ccc(Cl)cc12)C(=O)OCC` is higher in growth: 107% for the first, 109% for the second.

Going from `O=C1NC(=C(Cl)Cl)/C(=N/S(=O)(=O)NCCc2c[nH]c3ccccc23)N1` to `Cn1cccc1/C=C1\C(=O)Nc2ccccc21`, the growth rises from 15% to 103%.

First: CC[C@]12C=CCN3CC[C@@]4(c5ccc(OC)cc5N(C)[C@H]4[C@@](O)(C(=O)OC)[C@@H]1OC(=O)CCCN1CCOCC1)[C@@H]32
Second: Cc1cc(C)cc(Nc2ccc([N+](=O)[O-])c(NCCN3CCOCC3)n2)c1
The growth of the first is higher: 110% for the first, 13.4% for the second.

Compared with `Nc1ccc([N+](=O)[O-])cc1N=C/C=C/c1ccccc1`, `CN(C)c1ccc(/C=C2/C=C(c3ccccc3)OC2=O)cc1` is higher in growth: 28.6% for the first, 94.7% for the second.

First: S=c1[nH]c2cc(Cl)ccc2o1
Second: N#Cc1c(N2CCOCC2)nc(=S)[nH]c1-c1ccccc1
The growth of the first is higher: 105% for the first, 86.1% for the second.

First: CC(C(=O)O)n1c(O)c(C=Nc2cccnc2)sc1=S (stereo not given)
Second: O=C(Nc1ccccc1)c1sc(-c2ccccc2)cc1O
The growth of the first is higher: 111% for the first, 107% for the second.

Compared with `O=C(/C=C/c1ccc(Br)cc1)c1ccc(-n2cc(CN3CCN(c4cc5c(cc4F)c(=O)c(C(=O)O)cn5C4CC4)CC3)nn2)cc1`, `Cc1ccc(S(=O)(=O)n2cc(C3C(Cl)C(=O)N3c3ccc(N4CCOCC4=O)cc3)c3ccccc32)cc1` (stereo not given) is lower in growth: 91.7% for the first, 56.6% for the second.

Going from `Cc1ccc2[nH]c(-c3ccc(S(C)(=O)=O)cc3)c(/C=N/N=C(N)N)c2c1` to `Cc1ccc(Nc2nc(-c3ccc(F)cc3)c(C#N)c(=O)n2C)cc1`, the growth rises from 16.7% to 78.2%.

Compared with `COc1ccc2nc(SCC(=O)Nc3ccccc3C)[nH]c2c1`, `COc1ccc(Cn2cc(C(=O)N=Nc3c(O)[nH]c4c(Cl)cccc34)nn2)cc1` is lower in growth: 109% for the first, 97% for the second.

First: Cc1ccc(C)n1/C=C/n1c(C)ccc1C
Second: COC(=O)C1=C(C)NC(C)=C(C(=O)OCC(C)C)C1c1ccccc1[N+](=O)[O-] (stereo not given)
The growth of the first is higher: 102% for the first, 87.3% for the second.

Compared with `Oc1c(CN2CCCC2)cc(COCc2ccccc2)c2cccnc12`, `CCc1cccc(Sc2cc(C(=O)N3Cc4ccc(OCCN(C)C)cc4C3)ccc2O)c1` is higher in growth: 74.4% for the first, 103% for the second.

First: O=P(O)(O)OCC1OC(n2cnc3c(NCc4ccccc4)ncnc32)C(O)C1O (stereo not given)
Second: CS(=O)(=O)Nc1cc(-c2ccc3ncnc(Nc4ccc5c(cnn5Cc5cccnc5)c4)c3c2)cnc1Cl
The growth of the first is lower: 23.3% for the first, 65.2% for the second.

Compared with `C=CCN=C(N)SCCCCCCSC(N)=NCC=C`, `CC1(C)CC[C@]2(C(=O)O)CC[C@]3(C)C(=CC[C@@H]4[C@@]5(C)C[C@@H](Cc6cn([C@@H]7O[C@H](CO)[C@@H](O)[C@H](O)[C@H]7O)nn6)[C@H](O)C(C)(C)[C@@H]5CC[C@]43C)[C@@H]2C1` is higher in growth: 73.2% for the first, 99.1% for the second.

Going from `COc1ccc(C2=NN(C(C)=O)C(c3ccc(Oc4ccnc5cc(Cl)ccc45)c(OC)c3)C2)cc1` (stereo not given) to `CS(=O)(=O)Nc1cncc(-c2ccc3ncnc(Nc4ccc(F)c(Cl)c4)c3c2)c1`, the growth rises from 15.1% to 20.7%.

In the case of `COc1cccc(/C=C/C(=O)c2cc3c(N)c(C(=O)Nc4cccc(Cl)c4C)sc3nc2C)c1`, the growth is reported as -80.7% (active).
For `COc1ccc2cc(-c3ccc(-c4ccc(C(=N)N)s4)s3)ccc2c1`, the growth was -70.8% (active).
With `COc1ccc(-c2ccc(=O)oc2C#Cc2cc(OC)c(OC)c(OC)c2)cc1O` the growth was -9.43% (active).
For `C#Cc1cccc(Nc2nc3ccc([N+](=O)[O-])cc3nc2Nc2cccc(C#C)c2)c1`, the growth was -75.9% (active).
`O=C1N[C@@H]2[C@@H](O)[C@@H](O)[C@H](O)C[C@H]2c2cc3c(c(O)c21)OCCO3` was tested, and the growth was -14.5% (active).
For `CCOC(=O)c1c(C)nc2c(c1N)CC(=O)N2Cc1cc(OC)c(OC)c(OC)c1`, the growth was 8.37% (active).
`CCN1C(=O)N(CC)C2C1NN=c1s/c(=C\c3ccccc3Br)c(=O)n12` (stereo not given) was tested, and the growth was 4.72% (active).
For `COc1cccc(/C=C/C(=O)c2cc3c(N)c(C(=O)Nc4ccccc4C)sc3nc2C)c1`, the growth was -5.29% (active).
In the case of `N=C(N)c1ccc(-c2ccc(-c3ccc(F)cc3)s2)s1`, the growth is reported as -76.1% (active).
With `CCN(CC)c1ccc(/C=N/NC(=O)c2ccc(Nc3ccnc(C(F)(F)F)c3)cc2)c(O)c1` the growth was 0.587% (active).
